Laboratory results published in the supplement of paper PMC11732987, “Enantioselective OTUD7B fragment discovery through chemoproteomics screening and high-throughput optimisation” (Communications Chemistry, 2025).

Legend:
Test in all cases: log2 ratio of Biotin-Ahx-Ub-VS probe labelling (fragment/DMSO); higher = less target engagement (more negative = stronger competition), active = hit call of the paper (q ≤ 0.05, log2 ratio ≤ -1)
Details in all cases: compound concentration: 200 uM; treatment time: 3 h
[1] = target: USP34 (UniProt Q70CQ2)
USP34, sequence (Q70CQ2 whole entry, the tested form may be a part): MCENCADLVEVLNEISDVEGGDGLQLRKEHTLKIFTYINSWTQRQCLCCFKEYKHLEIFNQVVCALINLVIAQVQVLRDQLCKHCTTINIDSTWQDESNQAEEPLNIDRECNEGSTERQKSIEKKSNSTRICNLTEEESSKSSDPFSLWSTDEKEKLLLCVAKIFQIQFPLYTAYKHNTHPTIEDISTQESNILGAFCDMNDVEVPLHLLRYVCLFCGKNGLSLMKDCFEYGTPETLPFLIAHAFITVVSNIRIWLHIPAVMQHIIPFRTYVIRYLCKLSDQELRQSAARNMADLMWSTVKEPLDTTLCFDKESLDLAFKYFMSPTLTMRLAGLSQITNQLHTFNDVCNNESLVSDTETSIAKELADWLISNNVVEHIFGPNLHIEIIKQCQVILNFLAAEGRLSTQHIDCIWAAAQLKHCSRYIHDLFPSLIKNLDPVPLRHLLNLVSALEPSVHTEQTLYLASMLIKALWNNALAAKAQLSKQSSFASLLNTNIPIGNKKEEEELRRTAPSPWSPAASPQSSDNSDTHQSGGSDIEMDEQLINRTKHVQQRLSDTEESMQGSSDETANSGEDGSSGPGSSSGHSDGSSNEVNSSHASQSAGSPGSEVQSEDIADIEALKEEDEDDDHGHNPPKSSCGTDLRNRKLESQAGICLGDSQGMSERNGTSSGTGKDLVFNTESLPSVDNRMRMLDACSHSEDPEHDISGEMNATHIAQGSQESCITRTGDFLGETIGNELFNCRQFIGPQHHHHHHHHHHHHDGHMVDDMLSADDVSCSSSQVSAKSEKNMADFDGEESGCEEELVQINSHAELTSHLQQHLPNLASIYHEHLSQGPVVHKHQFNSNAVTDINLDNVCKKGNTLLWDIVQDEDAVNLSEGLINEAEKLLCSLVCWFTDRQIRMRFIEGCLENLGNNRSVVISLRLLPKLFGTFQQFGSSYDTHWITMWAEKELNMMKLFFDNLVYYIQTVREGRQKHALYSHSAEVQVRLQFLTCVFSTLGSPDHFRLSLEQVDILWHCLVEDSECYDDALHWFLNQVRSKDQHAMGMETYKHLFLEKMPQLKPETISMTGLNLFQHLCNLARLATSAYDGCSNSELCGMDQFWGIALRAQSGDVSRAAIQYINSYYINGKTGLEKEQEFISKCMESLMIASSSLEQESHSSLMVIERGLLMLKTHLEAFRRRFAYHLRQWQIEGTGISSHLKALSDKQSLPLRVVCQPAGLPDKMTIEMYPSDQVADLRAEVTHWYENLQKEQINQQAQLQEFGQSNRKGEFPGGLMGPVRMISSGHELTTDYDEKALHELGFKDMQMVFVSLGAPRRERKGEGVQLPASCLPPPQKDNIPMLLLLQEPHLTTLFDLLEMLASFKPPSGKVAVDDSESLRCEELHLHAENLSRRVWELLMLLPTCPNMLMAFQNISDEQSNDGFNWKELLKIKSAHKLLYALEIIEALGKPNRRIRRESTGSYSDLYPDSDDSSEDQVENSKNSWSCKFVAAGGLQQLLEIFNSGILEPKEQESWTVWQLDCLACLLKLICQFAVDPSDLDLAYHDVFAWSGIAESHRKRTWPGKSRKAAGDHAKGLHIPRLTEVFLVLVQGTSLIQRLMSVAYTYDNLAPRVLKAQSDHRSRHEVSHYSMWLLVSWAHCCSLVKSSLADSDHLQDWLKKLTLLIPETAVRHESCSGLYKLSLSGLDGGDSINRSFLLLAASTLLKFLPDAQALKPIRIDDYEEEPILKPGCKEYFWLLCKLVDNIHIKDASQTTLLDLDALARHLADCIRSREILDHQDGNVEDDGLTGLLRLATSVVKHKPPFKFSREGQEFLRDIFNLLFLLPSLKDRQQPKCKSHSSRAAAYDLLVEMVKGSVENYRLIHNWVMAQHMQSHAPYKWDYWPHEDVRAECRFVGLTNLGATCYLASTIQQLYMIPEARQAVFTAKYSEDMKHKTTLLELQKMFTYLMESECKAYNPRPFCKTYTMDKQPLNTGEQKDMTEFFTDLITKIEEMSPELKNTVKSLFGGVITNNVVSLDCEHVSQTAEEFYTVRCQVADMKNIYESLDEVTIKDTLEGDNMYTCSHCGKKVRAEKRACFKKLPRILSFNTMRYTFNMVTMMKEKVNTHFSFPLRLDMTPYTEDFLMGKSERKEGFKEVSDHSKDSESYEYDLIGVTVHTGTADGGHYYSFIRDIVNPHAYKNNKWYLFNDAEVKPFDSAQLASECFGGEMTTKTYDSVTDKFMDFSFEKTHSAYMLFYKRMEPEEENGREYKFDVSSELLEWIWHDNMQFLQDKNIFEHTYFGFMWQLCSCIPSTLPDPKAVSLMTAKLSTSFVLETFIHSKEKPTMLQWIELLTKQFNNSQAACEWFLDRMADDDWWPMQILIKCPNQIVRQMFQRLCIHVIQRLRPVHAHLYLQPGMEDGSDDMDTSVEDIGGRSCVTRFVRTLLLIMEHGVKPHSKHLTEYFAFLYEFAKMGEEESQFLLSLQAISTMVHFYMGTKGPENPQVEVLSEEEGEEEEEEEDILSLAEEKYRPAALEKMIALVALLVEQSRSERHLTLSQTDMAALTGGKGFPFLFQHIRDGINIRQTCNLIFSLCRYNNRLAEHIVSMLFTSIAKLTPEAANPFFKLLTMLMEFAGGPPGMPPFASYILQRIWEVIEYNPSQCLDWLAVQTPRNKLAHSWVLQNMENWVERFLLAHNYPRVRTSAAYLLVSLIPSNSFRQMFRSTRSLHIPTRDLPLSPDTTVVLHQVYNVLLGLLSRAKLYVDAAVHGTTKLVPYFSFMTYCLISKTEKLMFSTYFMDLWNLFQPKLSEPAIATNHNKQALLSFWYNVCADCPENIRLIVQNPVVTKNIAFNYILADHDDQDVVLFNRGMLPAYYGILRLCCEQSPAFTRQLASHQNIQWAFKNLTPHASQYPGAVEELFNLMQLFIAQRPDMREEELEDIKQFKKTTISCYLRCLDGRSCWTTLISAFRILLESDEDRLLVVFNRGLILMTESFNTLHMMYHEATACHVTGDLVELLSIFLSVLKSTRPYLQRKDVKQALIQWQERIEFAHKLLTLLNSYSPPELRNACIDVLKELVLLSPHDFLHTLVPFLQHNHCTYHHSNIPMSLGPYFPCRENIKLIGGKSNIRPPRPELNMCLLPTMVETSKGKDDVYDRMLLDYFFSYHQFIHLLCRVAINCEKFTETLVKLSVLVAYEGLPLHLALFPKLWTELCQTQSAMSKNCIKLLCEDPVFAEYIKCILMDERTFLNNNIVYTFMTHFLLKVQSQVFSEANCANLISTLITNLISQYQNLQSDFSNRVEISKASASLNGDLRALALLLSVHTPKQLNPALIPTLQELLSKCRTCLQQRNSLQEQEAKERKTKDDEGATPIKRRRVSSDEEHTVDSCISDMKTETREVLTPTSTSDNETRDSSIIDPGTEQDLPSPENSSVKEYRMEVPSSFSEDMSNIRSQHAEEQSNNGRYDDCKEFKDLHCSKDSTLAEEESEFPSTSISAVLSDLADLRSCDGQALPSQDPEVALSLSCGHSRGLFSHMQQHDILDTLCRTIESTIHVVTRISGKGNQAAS
Method in brief: (§1)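 Labelled DUBs from HEK293T lysate were NeutrAvidin-enriched, digested with LysC and trypsin, and run by diaPASEF LC-MS/MS. Before that, each 495 µg sample in Tris/CHAPS/IGEPAL buffer with protease inhibitors was treated in triplicate with fragment at 200 µM or vehicle for 3 h, then with Biotin-Ahx-Ub-VS at 0.5 µM final for 1 h. Values are average log2 ratios of fragment over vehicle by unpaired t-test, based on global-median-normalised Spectronaut label-free quantities from proteins with ≥2 unique peptides.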

[2] = target: T1, USP36 (UniProt Q9P275)
T1 sequence (whole entry): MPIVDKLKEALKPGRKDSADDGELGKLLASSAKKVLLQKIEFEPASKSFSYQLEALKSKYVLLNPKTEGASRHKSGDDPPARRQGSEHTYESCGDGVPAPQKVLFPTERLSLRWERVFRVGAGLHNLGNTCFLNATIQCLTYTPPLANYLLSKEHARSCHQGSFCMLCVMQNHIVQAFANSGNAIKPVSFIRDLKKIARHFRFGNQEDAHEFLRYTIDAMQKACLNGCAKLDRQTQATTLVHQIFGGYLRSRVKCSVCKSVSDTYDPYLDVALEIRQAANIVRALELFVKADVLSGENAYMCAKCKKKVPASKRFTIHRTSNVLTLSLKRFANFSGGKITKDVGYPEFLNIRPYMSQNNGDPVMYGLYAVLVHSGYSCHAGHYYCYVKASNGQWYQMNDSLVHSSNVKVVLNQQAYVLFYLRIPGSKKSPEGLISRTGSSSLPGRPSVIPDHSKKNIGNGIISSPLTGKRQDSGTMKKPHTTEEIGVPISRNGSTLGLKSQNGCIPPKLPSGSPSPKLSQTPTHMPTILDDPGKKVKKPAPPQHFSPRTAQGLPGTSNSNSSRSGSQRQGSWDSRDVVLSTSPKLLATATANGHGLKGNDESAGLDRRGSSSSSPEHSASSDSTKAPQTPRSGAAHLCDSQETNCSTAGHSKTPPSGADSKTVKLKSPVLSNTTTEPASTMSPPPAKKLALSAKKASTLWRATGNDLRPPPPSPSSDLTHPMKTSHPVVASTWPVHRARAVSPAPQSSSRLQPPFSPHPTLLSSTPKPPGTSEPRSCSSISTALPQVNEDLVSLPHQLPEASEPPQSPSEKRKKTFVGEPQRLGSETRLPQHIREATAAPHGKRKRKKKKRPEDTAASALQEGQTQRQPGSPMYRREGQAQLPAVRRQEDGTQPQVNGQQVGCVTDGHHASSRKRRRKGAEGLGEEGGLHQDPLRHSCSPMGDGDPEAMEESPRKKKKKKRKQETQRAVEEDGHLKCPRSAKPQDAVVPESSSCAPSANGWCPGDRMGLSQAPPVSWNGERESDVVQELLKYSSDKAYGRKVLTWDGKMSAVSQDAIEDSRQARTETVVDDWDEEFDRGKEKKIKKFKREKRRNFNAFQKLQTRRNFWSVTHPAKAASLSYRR
Method in brief: as §1

[3] = target: T2, USP38 (UniProt Q8NB14)
T2 sequence (whole entry): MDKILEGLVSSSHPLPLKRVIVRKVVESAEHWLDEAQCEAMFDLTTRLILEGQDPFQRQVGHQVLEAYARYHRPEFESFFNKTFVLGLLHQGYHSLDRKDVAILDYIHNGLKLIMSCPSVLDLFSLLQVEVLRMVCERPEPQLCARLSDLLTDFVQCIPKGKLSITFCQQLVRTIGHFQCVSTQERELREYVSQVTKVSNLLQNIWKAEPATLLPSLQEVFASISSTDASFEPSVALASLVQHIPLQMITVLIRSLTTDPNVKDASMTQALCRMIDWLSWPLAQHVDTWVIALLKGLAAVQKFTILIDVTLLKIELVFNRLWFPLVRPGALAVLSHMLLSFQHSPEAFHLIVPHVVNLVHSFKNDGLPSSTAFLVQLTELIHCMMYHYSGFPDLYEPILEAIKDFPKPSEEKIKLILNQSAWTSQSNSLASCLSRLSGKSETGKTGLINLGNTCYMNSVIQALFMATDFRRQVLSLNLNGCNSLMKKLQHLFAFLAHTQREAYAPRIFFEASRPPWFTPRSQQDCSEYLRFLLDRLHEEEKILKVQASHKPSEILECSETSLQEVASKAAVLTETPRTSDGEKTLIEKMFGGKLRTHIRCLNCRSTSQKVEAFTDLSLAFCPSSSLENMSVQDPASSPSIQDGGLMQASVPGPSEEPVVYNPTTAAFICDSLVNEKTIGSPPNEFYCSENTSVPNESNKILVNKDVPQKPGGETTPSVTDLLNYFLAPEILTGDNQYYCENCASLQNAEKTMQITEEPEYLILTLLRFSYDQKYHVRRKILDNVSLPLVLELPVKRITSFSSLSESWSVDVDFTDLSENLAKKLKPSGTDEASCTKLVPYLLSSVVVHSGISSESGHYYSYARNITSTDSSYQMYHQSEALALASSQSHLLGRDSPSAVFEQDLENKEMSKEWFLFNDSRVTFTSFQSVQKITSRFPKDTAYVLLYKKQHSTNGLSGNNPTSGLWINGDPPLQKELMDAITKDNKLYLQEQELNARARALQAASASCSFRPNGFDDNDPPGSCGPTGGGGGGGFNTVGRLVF
Method in brief: as §1

[4] = target: T3, USP39 (UniProt Q53GS9)
T3 sequence (whole entry): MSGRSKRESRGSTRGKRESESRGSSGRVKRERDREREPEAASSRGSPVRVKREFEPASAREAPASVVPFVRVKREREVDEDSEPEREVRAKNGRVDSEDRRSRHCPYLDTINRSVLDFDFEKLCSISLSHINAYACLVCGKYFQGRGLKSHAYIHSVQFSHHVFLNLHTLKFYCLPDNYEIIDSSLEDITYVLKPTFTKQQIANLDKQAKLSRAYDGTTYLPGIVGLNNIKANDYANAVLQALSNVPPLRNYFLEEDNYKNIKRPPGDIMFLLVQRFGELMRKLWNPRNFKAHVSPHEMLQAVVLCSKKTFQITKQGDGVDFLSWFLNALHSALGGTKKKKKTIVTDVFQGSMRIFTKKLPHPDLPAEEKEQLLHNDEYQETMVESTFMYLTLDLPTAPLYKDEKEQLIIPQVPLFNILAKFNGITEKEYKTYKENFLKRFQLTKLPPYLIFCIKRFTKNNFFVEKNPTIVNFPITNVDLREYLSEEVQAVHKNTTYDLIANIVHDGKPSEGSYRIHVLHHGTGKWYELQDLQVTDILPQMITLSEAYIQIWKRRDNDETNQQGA
Method in brief: as §1

[5] = target: T4, USP4 (UniProt Q13107)
T4 sequence (whole entry): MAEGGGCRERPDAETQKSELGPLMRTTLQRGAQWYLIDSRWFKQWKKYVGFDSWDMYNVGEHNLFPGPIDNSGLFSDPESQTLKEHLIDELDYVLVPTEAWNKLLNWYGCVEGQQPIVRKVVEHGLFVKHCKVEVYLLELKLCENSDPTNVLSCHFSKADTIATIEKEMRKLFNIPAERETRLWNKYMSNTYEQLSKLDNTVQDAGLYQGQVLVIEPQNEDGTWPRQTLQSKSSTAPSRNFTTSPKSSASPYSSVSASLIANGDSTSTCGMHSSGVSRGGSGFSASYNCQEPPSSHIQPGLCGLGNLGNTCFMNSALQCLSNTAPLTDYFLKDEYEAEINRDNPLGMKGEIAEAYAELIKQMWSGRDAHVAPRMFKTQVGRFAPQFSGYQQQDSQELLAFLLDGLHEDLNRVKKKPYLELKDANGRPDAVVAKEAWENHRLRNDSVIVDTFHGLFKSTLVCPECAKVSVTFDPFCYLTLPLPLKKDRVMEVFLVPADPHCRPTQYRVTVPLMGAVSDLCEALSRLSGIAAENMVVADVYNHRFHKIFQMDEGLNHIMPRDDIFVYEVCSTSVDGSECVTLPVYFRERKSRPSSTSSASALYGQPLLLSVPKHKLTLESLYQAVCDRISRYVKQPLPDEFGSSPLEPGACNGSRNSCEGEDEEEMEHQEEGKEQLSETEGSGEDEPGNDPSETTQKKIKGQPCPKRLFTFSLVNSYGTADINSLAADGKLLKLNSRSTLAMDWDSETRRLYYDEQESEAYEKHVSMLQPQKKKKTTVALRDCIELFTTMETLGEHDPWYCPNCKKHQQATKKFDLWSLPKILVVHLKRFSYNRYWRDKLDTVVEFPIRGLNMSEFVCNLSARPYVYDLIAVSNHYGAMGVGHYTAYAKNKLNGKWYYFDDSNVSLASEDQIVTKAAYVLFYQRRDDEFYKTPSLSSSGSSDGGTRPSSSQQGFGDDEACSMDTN
Method in brief: as §1

Measured: log2 ratio of Biotin-Ahx-Ub-VS probe labelling

CS(=O)(=O)c1ccc(NC(=O)CCl)cc1
inactive: [1] 0.0382 | [2] 0.166 | [3] 0.0532 | [4] -0.186 | [5] -0.0813
